DAX1 inh-1 – DAX1 (NR0B1) inhibitors on StAR promoter, primary screen, cell-based, luminescence, SF-1 (NR5A1), full-length DAX-1. HEK293T StAR-luciferase reporter, SF-1/DAX-1 repression relief. inhibition, % at 6.8 µM. 370,000 tested, 1.1% active. AID 652010, 2013;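 active = inhibition above the mean over all tested compounds plus 3 SD, cut at about 3.6% in these data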;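 also: higher inhibition means more luminescence from relief of DAX-1 repression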
hcDAF-12 act – H. contortus DAF-12 nuclear receptor activators, primary screen, cell-based, luminescence, HEK293, lit1-tk-luc reporter | HEK293 hcDAF-12 lit1-tk-luc reporter; 0% DMSO, 100% Δ7-dafachronic acid | activation, % at 6.8 µM | 370,000 tested, 1.4% active | AID 652067, 2013;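 active = activation above the mean of all tested compounds plus 3 SD, cut at about 5.5% in these data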
ssDAF12 agonist – S. stercoralis DAF-12 nuclear receptor activators, primary screen, cell-based, luminescence, HEK293, GRIP1 co-expression, lit1-tk-luc; Nuclear hormone receptor DAF-12 (Strongyloides stercoralis); HEK293 ssDAF-12/GRIP1 lit1-tk-luc reporter; % of 3 µM dafachronic acid response; activation, % at 6.8 µM; 370,000 tested, 1% active; AID 652126, 2013;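 active = activation above the mean over all tested compounds plus 3 SD, cut at about 0.9% in these data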
Rev-erbA mod – modulators of Rev-erb alpha DNA binding, primary screen, biochemical, FITC-DNA, fluorescence polarization, uHTS; Nuclear receptor subfamily 1 group D member 1 (Homo sapiens), P20393; Rev-erbα–FITC-DNA binding, 90 min; activity, % at 10 µM; 370,000 tested, 0.79% active;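 active = activity above about 14%, limit read from the data; passing the limit was not always enough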
DAX1 inh-2 – DAX1 (NR0B1) inhibitors, primary screen, cell-based, HEK293, Gal4-DAX1, luciferase luminescence | Nuclear receptor subfamily 0 group B member 1 (Homo sapiens), P51843 | HEK293 Gal4-DAX1 luciferase reporter | inhibition, % at 6.75 µM | 340,000 tested, 0.99% active | AID 504766, 2011;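 active = inhibition above the mean over all tested compounds plus 3 SD, cut at about 4.2% in these data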;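 also: inhibition shows as a rise in luminescence from relieved DAX1 repression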
Target sequence (P51843 207-470 limits assumed): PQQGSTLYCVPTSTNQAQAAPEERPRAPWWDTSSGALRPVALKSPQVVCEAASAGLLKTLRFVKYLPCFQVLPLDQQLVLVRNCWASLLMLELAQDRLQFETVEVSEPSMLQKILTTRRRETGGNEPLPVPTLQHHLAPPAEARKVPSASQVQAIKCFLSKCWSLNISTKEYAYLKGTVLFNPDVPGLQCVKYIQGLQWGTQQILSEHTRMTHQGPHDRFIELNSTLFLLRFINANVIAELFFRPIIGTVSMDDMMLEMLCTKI
hgDAF-12 ag – H. glycines DAF-12 receptor agonists, primary screen, cell-based, luminescence, HEK293, GAL4 fusion, UAS-luciferase; Nuclear hormone receptor DAF-12 (Heterodera glycines), GAL4 fusion; HEK293 GAL4-hgDAF12 UAS-luciferase reporter, agonist luminescence; normalized to butyrate control; activation, % at 6.8 µM; 370,000 tested, 1.8% active;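 active = activation above a cutoff set at the mean of all screened compounds plus 3 SD, cut at about 10% in these data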
hgDAF12 ag – H. glycines DAF-12 receptor agonists, confirmation, cell-based, luminescence, HEK293, GAL4-LBD fusion; 3,300 tested, 80% active; HEK293 GAL4-hgDAF12 luciferase reporter, agonist mode; percent of butyrate response; activation, % at 6.8 µM; shares compounds with hgDAF-12 ag;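 active = mean activation over triplicate wells above the hit cutoff derived from the earlier primary screen, cut at about 11% in these data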
LXRb DAF12 ctr – LXR agonists, Gal4 luciferase reporter, confirmation, counter-screen for hgDAF-12 agonist project, cell-based, luminescence, HEK293, H. glycines campaign; 24 h; shares compounds with hgDAF-12 ag; activation, % at 6.8 µM; 3,300 tested, under 10 active;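 active = mean activation of the triplicate above a set limit carried over from the primary screen, none filed active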
A number is an active result. Hits are enriched below; roughly 4.8% of the tested compounds scored in any of these assays.

`CCOc1ccc2nc(NC(=O)c3ccco3)sc2c1` gave DAX1 inh-1 inactive, hcDAF-12 act inactive, ssDAF12 agonist inactive, Rev-erbA mod inactive, DAX1 inh-2 inactive, hgDAF-12 ag 16, hgDAF12 ag 17 and LXRb DAF12 ctr inactive.
Screening Cc1ccc(S(=O)(=O)/N=C(/NNC(=O)c2cccc(Cl)c2)c2ccccc2)cc1 returned DAX1 inh-1 inactive, hcDAF-12 act inactive, ssDAF12 agonist inactive, Rev-erbA mod inactive, DAX1 inh-2 inactive, hgDAF-12 ag 14, hgDAF12 ag 21 and LXRb DAF12 ctr inactive.
Screening CCn1c2ccccc2c2cc(NC(=O)COC(=O)c3cc(F)ccc3C)ccc21 returned DAX1 inh-1 inactive, hcDAF-12 act inactive, ssDAF12 agonist inactive, Rev-erbA mod inactive and hgDAF-12 ag inactive.
COC(=O)C1=C(C)N(Cc2ccccc2C(F)(F)F)C(=NCc2ccc3c(c2)OCO3)NC1c1ccccc1C(F)(F)F (stereo not drawn) was read as DAX1 inh-1 inactive, hcDAF-12 act inactive, ssDAF12 agonist inactive, Rev-erbA mod inactive and hgDAF-12 ag inactive.
`CCCN1C(=O)c2cc(C(=O)NC3CCCCCC3)ccc2C1O` (stereo not drawn) gave DAX1 inh-1 3.8, hcDAF-12 act inactive, ssDAF12 agonist inactive, Rev-erbA mod inactive, DAX1 inh-2 inactive, hgDAF-12 ag 18, hgDAF12 ag 14 and LXRb DAF12 ctr inactive.
Screening C/C(CC(=O)Nc1ccccc1C(F)(F)F)=N\NC(=O)c1cnccn1 returned DAX1 inh-1 inactive, hcDAF-12 act inactive, ssDAF12 agonist inactive, Rev-erbA mod inactive, DAX1 inh-2 inactive and hgDAF-12 ag inactive.
For O=C(NC(=S)Nc1ccc(N2CCOCC2)cc1)c1ccco1 the results were DAX1 inh-1 inactive, hcDAF-12 act inactive, ssDAF12 agonist inactive, Rev-erbA mod inactive, DAX1 inh-2 inactive, hgDAF-12 ag 16.2, hgDAF12 ag inactive and LXRb DAF12 ctr inactive.
Screening O=C(N/N=C/c1cccc(O)c1)c1csc2ccccc12 returned DAX1 inh-1 inactive, hcDAF-12 act inactive, ssDAF12 agonist inactive, Rev-erbA mod inactive, DAX1 inh-2 inactive and hgDAF-12 ag inactive.
`Cc1ccc(NC(=O)c2cncc(Br)c2)c(O)c1` gave DAX1 inh-1 inactive, hcDAF-12 act 6.2, ssDAF12 agonist inactive, Rev-erbA mod inactive, DAX1 inh-2 inactive, hgDAF-12 ag 16, hgDAF12 ag 17 and LXRb DAF12 ctr inactive.
CSC1=C(C#N)C(c2ccc(Cl)cc2)C2=C(CC(C)(C)CC2=O)N1 (stereo not drawn) was read as DAX1 inh-1 inactive, hcDAF-12 act inactive, ssDAF12 agonist inactive, Rev-erbA mod inactive, DAX1 inh-2 inactive and hgDAF-12 ag inactive.
For COc1cccc(C(=O)NCCSc2ccc(F)cc2)c1 the results were DAX1 inh-1 inactive, hcDAF-12 act inactive, ssDAF12 agonist inactive, Rev-erbA mod inactive, DAX1 inh-2 inactive, hgDAF-12 ag 14.0, hgDAF12 ag 11.5 and LXRb DAF12 ctr inactive.
For C/C(=N\NC(=O)c1nn(C)c(C)c1Br)c1ccc(NC(=O)c2ccc(C)s2)cc1 the results were DAX1 inh-1 inactive, hcDAF-12 act inactive, ssDAF12 agonist inactive, Rev-erbA mod inactive, DAX1 inh-2 inactive, hgDAF-12 ag 17.4, hgDAF12 ag inactive and LXRb DAF12 ctr inactive.
`C=C1C(=O)[C@]23C[C@H]1CCC2[C@@]1(C)C(C[C@@H]3O)[C@](C)(C(=O)O)C[C@H](O)[C@@H]1O` (stereo partly drawn) gave DAX1 inh-1 inactive, hcDAF-12 act inactive, ssDAF12 agonist inactive, Rev-erbA mod inactive and hgDAF-12 ag inactive.
COc1ccc(C=NNC(=O)c2cc(C)oc2C)cc1O was read as DAX1 inh-1 inactive, hcDAF-12 act inactive, ssDAF12 agonist inactive, Rev-erbA mod inactive, DAX1 inh-2 inactive, hgDAF-12 ag 13, hgDAF12 ag 14 and LXRb DAF12 ctr inactive.
`CN1CC(O)([C@H](Cc2ccccc2)NC(=O)OC(C)(C)C)OCC1C(=O)NCc1cccc2ccccc12` (stereo partly drawn) gave hcDAF-12 act inactive, ssDAF12 agonist inactive, Rev-erbA mod inactive and hgDAF-12 ag inactive.
Screening Cc1[nH]c2ccccc2c1CC(=O)Nc1ccc(Oc2cccnc2)cc1 returned DAX1 inh-1 inactive, hcDAF-12 act inactive, ssDAF12 agonist inactive, Rev-erbA mod inactive and hgDAF-12 ag inactive.
Cc1ccc2nc(-c3ccco3)c(Cc3ccccc3C(F)(F)F)n2c1 was read as DAX1 inh-1 inactive, hcDAF-12 act inactive, ssDAF12 agonist inactive, Rev-erbA mod inactive and hgDAF-12 ag inactive.
`CCN(CC)C(=O)CN1C(=O)C2CCCCN2C(=O)c2ccccc21` (stereo not drawn) gave DAX1 inh-1 inactive, hcDAF-12 act inactive, ssDAF12 agonist inactive, Rev-erbA mod inactive and hgDAF-12 ag inactive.
O=C(Nc1ccc(Br)cn1)c1ccc(Br)s1 was read as DAX1 inh-1 inactive, hcDAF-12 act 6.2, ssDAF12 agonist inactive, Rev-erbA mod inactive, DAX1 inh-2 inactive, hgDAF-12 ag 20, hgDAF12 ag 20 and LXRb DAF12 ctr inactive.
For C=CCNc1nc(NCc2ccc(N(C)C)cc2)c2sc(-c3ccccc3)cc2n1 the results were DAX1 inh-1 4.5, hcDAF-12 act inactive, ssDAF12 agonist inactive, Rev-erbA mod inactive, hgDAF-12 ag 14.6, hgDAF12 ag inactive and LXRb DAF12 ctr inactive.
COc1ccc(C(=O)N(C)C(C)c2nccs2)cc1OC1CCN(C(C)=O)CC1 (stereo not drawn) was read as DAX1 inh-1 inactive, hcDAF-12 act inactive, ssDAF12 agonist inactive, Rev-erbA mod inactive, DAX1 inh-2 inactive and hgDAF-12 ag inactive.
O=C(Cn1c(-c2cncs2)nc2ccccc21)NC1CCCCC1 was read as DAX1 inh-1 inactive, hcDAF-12 act inactive, ssDAF12 agonist inactive, Rev-erbA mod inactive and hgDAF-12 ag inactive.

Bioassay records (PubChem)
